The text below walks through data of ChEMBL document CHEMBL1201862, “PubChem BioAssay data set” (2004).

The campaign covered roughly 400,000 compounds. About 2,100 (0.53%) were called active. Not shown: some 14% with an inconclusive outcome. The rule behind the calls is not given here. The full list was thinned out, with actives kept by preference.

The target of the test is Ataxin-2 (Homo sapiens) (UniProt Q99700). The test can be described thus: qHTS for Inhibitors of ATXN expression. It is filed as functional.
Ataxin-2 (Homo sapiens), sequence (Q99700 whole entry): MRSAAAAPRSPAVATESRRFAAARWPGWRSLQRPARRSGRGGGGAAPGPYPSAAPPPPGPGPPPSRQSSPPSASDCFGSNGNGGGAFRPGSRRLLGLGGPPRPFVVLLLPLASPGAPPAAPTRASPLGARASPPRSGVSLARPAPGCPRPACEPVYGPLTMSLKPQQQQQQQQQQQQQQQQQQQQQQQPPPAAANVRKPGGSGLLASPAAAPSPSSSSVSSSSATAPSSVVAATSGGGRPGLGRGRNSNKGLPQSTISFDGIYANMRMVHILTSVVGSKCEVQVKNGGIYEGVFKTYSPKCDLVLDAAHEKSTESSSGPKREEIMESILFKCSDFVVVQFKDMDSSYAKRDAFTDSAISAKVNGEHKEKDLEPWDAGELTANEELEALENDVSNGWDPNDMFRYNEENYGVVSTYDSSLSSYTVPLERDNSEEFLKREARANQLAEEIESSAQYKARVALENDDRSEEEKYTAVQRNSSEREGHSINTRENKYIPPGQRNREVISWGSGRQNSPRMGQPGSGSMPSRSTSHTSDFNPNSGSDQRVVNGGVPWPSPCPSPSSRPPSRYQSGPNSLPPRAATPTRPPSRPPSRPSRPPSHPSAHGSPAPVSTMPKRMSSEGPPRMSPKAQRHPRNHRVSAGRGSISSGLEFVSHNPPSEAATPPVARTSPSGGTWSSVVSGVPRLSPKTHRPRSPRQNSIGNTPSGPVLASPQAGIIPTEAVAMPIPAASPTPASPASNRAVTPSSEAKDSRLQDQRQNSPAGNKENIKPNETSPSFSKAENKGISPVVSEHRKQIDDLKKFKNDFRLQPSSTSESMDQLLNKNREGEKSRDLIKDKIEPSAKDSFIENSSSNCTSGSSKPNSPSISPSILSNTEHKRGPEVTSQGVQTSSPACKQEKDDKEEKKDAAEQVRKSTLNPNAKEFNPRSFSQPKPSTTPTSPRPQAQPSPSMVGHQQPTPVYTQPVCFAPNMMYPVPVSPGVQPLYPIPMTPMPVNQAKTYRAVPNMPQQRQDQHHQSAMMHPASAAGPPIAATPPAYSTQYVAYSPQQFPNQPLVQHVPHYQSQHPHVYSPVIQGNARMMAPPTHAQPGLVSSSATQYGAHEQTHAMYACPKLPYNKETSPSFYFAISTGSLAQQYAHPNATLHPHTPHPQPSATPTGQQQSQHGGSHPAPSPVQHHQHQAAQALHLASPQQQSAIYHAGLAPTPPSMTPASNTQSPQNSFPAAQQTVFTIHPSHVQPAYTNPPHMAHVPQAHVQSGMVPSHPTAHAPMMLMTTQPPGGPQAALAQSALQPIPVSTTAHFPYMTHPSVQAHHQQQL
As for `COCCn1c(=N)c(C(=O)NCC2CCCO2)cc2c(=O)n3ccccc3nc21` (centres undefined), the Potency result is “inactive”.

Consider `O=C(NC(c1ccc(Cl)cc1)c1cccnc1)C1CCN(CCOc2ccc(Cl)cc2Cl)CC1` (centres undefined), for which the Potency was 39.8 µM (active).

With `CCOC(=O)[C@]12CCC=C1N(Cc1cccc3ccccc13)C(=O)[C@H](CC(=O)NCc1ccc(OC)c(OC)c1)C2`, the Potency is 39.8 µM (active).

`COc1cccc(/C=C/c2ccc3cccc(O)c3n2)c1OC`: the Potency result was “inactive”.

On to `O=c1c2ccccc2nc(/C=C/c2ccc(O)cc2)n1CCc1ccccc1`, for which the Potency result was “inactive”.

`Clc1ccccc1C1=CC(c2ccco2)n2ncnc2N1` (centres undefined): the Potency result was “inactive”.

For the compound `CCN1C(N(C)CCc2c[nH]c3ccccc23)=N[C@@H](c2cccc(C(F)(F)F)c2)C(C(=O)OC)=C1C`, the Potency was 31.6 µM (active).

Turning to `CC(N=C(S)N1CCOCC1)c1ccccc1` (centres undefined), the Potency entry was “inactive”.

With `O=C(NCC(=O)N1CCC2(CC1)NCCc1[nH]cnc12)c1cccc(Cl)c1`, the Potency entry is “inactive”.

As for `O=C(c1cnc2nc3ccccc3n2c1)c1cc(F)ccc1O`, the Potency result was “inactive”.

As to `COc1ccc(-c2nc(CSCC(=O)N3CCN(c4cccc(C)c4)C(C)C3)c(C)o2)cc1OC` (centres undefined), the Potency was 18.9 µM (active).

As for `CCNC(=O)c1cc2c(=O)n3cccc(C)c3nc2n(Cc2ccc(C)cc2)c1=N`, the Potency entry is “inactive”.

For `Cc1ccsc1/C=N/N=C/c1sccc1C`, the Potency result is “inactive”.

For the compound `Cc1c(CC(=O)N2CCN(C(=O)C3COc4ccccc4O3)CC2)c(=O)oc2cc(O)c(Cl)cc12` (centres undefined), the Potency entry is “inactive”.

For `CCN(CC)c1ccc(/C=N/NC(=O)c2cccc(S(=O)(=O)N3CCOCC3)c2)c(O)c1`, the Potency entry is “inactive”.

Turning to `O=C(NNc1ccccc1)/C(=C\c1cccnc1)NC(=O)c1ccccc1`, the Potency entry was “inactive”.

On to `CCc1c(C)c2cc3c(c(C)c2oc1=O)OCN(CCc1ccc(OC)c(OC)c1)C3`, for which the Potency result is “inactive”.

In the case of `O=C(Cn1nc(C(F)(F)F)c2c1CCCC2)Nc1ccc(Cl)cc1`, the Potency was 39.8 µM (active).

As for `Cc1cccc(OCC(=O)Nc2ccc3nc(Nc4cccc(Cl)c4)cc(C)c3c2)c1`, the Potency entry is “inactive”.

Turning to `COc1ccccc1OCCCCN1CCCCC1`, the Potency result is “inactive”.

As to `O=C1Nc2ccc(S(=O)(=O)NCCCO)c3cccc1c23`, the Potency entry is “inactive”.

Regarding `CCCCNC(=O)c1cc2c(=O)n3cccc(C)c3nc2n(Cc2ccncc2)c1=N`, the Potency entry was “inactive”.

`COC(=O)c1cc(NC(=O)CN2CCN(C(C)=O)CC2)cc(C(=O)OC)c1`: the Potency entry was “inactive”.

With `C=CCn1c(=O)c(C#N)cc2c(=O)n3ccccc3nc21`, the Potency entry is “inactive”.

`CCOc1cc(Br)c(C(C)NC(=O)c2cccnc2)cc1OCC` (centres undefined): the Potency entry was “inactive”.

Take `Cc1ccc(Nc2nc(N)nc(CCl)n2)c(C)c1`: the Potency is 14.1 µM (active).

Turning to `CC1=NN(c2ccccc2)C(=O)/C1=C/C=C/c1ccc(N(C)C)cc1`, the Potency was 17.8 µM (active).

As for `COc1ccc(-c2ccc(CN3C(C)C(=O)N(Cc4cn(CCC5OCCO5)nn4)CCS3(=O)=O)cc2)cc1` (centres undefined), the Potency was 35.5 µM (active).

Regarding `Cc1nc2nc(C)n(CCN3CCOCC3)c(=O)c2c(-c2cccc([N+](=O)[O-])c2)c1C(=O)CCCCCCCCCCN1CCC(c2ccccc2)(c2ccccc2)CC1`, the Potency was 13.4 µM (active).

Take `CCN(CC)CCCNC(=O)c1cc2c(-c3ccc(Cl)cc3)nn(C)c2s1`: the Potency was 17.8 µM (active).

For `Cc1c(C(=O)c2no[n+]([O-])c2C(=O)c2cnn(C)c2C)cnn1C`, the Potency is 39.8 µM (active).

Consider `O=C(NNC(=O)c1csc(-c2cccs2)n1)c1ccc(Cl)cc1`, for which the Potency was 22.4 µM (active).

Turning to `COc1ccc(CCC(C)NCCc2ccc(Cl)cc2Cl)cc1` (centres undefined), the Potency was 39.8 µM (active).

As to `O=C(CNC(=O)c1ccc(Cl)cc1)Nc1ccccc1C(F)(F)F`, the Potency entry is “inactive”.

With `COc1ccc(OC)c(Nc2nc(-c3ccccc3O)nc3ccccc23)c1`, the Potency entry was “inactive”.

In the case of `O=C(CN(CCc1ccccc1)C(=O)c1csnn1)NCc1ccc(F)cc1`, the Potency result is “inactive”.

Take `CCc1cc2c(C)cc(=O)oc2cc1OC(=O)C1CCCN1C(=O)OC(C)(C)C` (centres undefined): the Potency entry was “inactive”.

With `COc1cccc(N2[C@@H](CC(C)=O)c3ccc(/C=C/C(C)=O)cc3S2(=O)=O)c1`, the Potency is 35.5 µM (active).

In the case of `CCN(CC)C(=O)[C@H]1CC(CC(=O)NCC23C[C@H]4C[C@@H](C2)C[C@@H](C3)C4)C(=O)N2CCc3c([nH]c4ccccc34)[C@]12C` (some centres undefined), the Potency is 39.8 µM (active).

For the compound `Clc1cccc(Nc2nc(-c3ccncc3)cs2)c1`, the Potency entry is “inactive”.

For `Cc1cccc(OCCCC(=O)N2CCCCCC2)c1C`, the Potency entry is “inactive”.

As to `N=C(N)NS(=O)(=O)c1ccc(NC(=S)NC(=O)Cc2ccc(Cl)cc2)cc1`, the Potency result was “inactive”.

For `Cc1ccc(-c2nc(NCc3ccco3)n(S(C)(=O)=O)n2)cc1`, the Potency entry is “inactive”.

`CCc1ccccc1NC(=O)CN(C)C(=O)Cn1ncc(Cl)c(Cl)c1=O`: the Potency was 35.5 µM (active).

Take `COC(=O)c1ccc(COc2ccc(C(C)(C)C)cc2)o1`: the Potency entry is “inactive”.

For `O=C(Nc1ccc2c(c1)OCO2)c1sc2cc(Cl)ccc2c1Cl`, the Potency entry was “inactive”.

For the compound `OC(CNCCC1C=Nc2ccccc21)Cn1c2ccc(Cl)cc2c2cc(Cl)ccc21` (centres undefined), the Potency was 35.5 µM (active).

For `COc1cccc(CNC(=O)c2ccc(C)c(NC3=NC4CS(=O)(=O)CC4S3)c2)c1` (centres undefined), the Potency result was “inactive”.

As to `NNC(=O)C1CC1(c1ccccc1)c1ccccc1` (centres undefined), the Potency entry is “inactive”.

As to `CCN(CC(=O)N(CC(C)C)c1c(N)n(CC(C)C)c(=O)[nH]c1=O)Cc1nc(O)c2ccccc2n1`, the Potency result is “inactive”.

With `Cc1c(O[C@@H]2O[C@H](CO)[C@@H](O)[C@H](O)[C@H]2O)ccc2c1oc(=O)c1ccccc12`, the Potency result was “inactive”.

As to `COc1ccccc1/C=C/c1nc(C#N)c(N(C)C)o1`, the Potency result was “inactive”.

For `O=C(NCCO)c1cc2cc(Cl)cc(Cl)c2oc1=O`, the Potency entry is “inactive”.

For the compound `COc1ccc(-c2cn3nc4c(nc3n2)CCCC4)cc1`, the Potency entry was “inactive”.

For `c1ccc(CN2CCN(Cc3nnc(-c4ccccc4)o3)CC2)cc1`, the Potency result is “inactive”.

On to `COc1ccc(NC(=O)CN2CCN(CC(=O)Nc3ccc(OC)cc3)CC2)cc1`, for which the Potency result is “inactive”.

As for `Cc1c(-c2ccccc2)c(=O)oc2cc(O)ccc12`, the Potency result is “inactive”.

For `O=C(C1CC(=O)N(c2ccc3c(c2)OCCO3)C1)N1CCN(Cc2ccccc2)CC1` (centres undefined), the Potency entry was “inactive”.

For the compound `COc1ccccc1[C@H]1C(c2ccccc2)=NN(c2ccccc2)[C@@H]1CO`, the Potency result is “inactive”.

On to `Nc1cccc2c1C(=O)N(CC(=O)NC13CC4CC(CC(C4)C1)C3)C2=O`, for which the Potency result was “inactive”.

`CCn1cc(CN2CCCC(CNS(=O)(=O)c3cccc4cccnc34)C2)cn1` (centres undefined): the Potency is 3.16 µM (active).

On to `Cc1ccc(-c2nc3sc(CCNC(=O)c4ccc(Br)o4)c(C)n3n2)cc1`, for which the Potency is 35.5 µM (active).

Turning to `CCCNC(=O)/C=C/C(=O)O`, the Potency entry is “inactive”.

Regarding `CCOCCCn1c(=N)c(C(=O)NCCN2CCOCC2)cc2c(=O)n3cccc(C)c3nc21`, the Potency entry is “inactive”.

Regarding `COc1cc(/C=C/C(=O)c2ccc(C)cc2)ccc1OCC#N`, the Potency is 39.8 µM (active).

Turning to `COc1ccc(-c2[nH]c(-c3ccc4c(c3)OCO4)nc2-c2ccccc2)cc1`, the Potency was 44.7 µM (active).

For `CCCCCc1c(-c2cccc(OC)c2)ncn1CCc1ccccc1OC`, the Potency is 31.6 µM (active).

Take `COc1ccc2[nH]c(CN3CCN(CCC(C)C)C(CCO)C3)c(C)c2c1` (centres undefined): the Potency result is “inactive”.

`CCCCCC(=O)N1C[C@H](n2cc(COC(=O)c3ccccc3)nn2)[C@@H](O)C[C@@H]1c1ccc(Cl)cc1`: the Potency is 39.8 µM (active).

For `Cc1ccc(Nc2nc(-c3sc(C)nc3C)cs2)cc1`, the Potency entry was “inactive”.

As for `CCC(C)Nc1ccc(NC(C)CC)cc1` (centres undefined), the Potency was 31.6 µM (active).

Regarding `CNC(=O)C(=O)Nc1cc2c3c(c1)CCC(=O)N3CCC2`, the Potency result was “inactive”.

`CCCCN1CC(c2nc3ccccc3n2CCCCOc2ccc(C)c(C)c2)CC1=O` (centres undefined): the Potency is 39.8 µM (active).

For the compound `CC1=NOC(=O)/C1=C\c1ccc(-c2ccc(Cl)cc2Cl)o1`, the Potency is 35.5 µM (active).

Turning to `O=C1c2cccc3c([N+](=O)[O-])ccc(c23)C(=O)N1c1ccc(Cl)cn1`, the Potency entry is “inactive”.

Turning to `CCc1ccc(-c2cc(C(F)(F)F)n3nc(C(=O)Nc4c(C)nn(Cc5ccc(F)cc5)c4C)cc3n2)s1`, the Potency result is “inactive”.

On to `Nc1ccc(/N=N\c2ccccc2)c(N)n1`, for which the Potency result is “inactive”.

`COc1cc(/C=C(\C#N)c2nc3cc(C)ccc3[nH]2)ccc1OCc1ccc(C)cc1`: the Potency result is “inactive”.

In the case of `COc1ccc(-c2nc(CN3CCC(C(=O)NC4CCCc5ccccc54)CC3)c(C)o2)cc1OC` (centres undefined), the Potency entry is “inactive”.

Turning to `O=[N+]([O-])c1cccc(S(=O)(=O)NCC2CC3CCC2C3)c1` (centres undefined), the Potency entry was “inactive”.

For the compound `O=S(=O)(O)c1ccc(N2N=C(c3ccccc3)CC2c2ccccc2)cc1` (centres undefined), the Potency result is “inactive”.

For the compound `C[C@H]1CN([C@@H](C)CO)C(=O)Cc2cc(NC(=O)CCC(F)(F)F)ccc2O[C@H]1CN(C)Cc1ccc(-c2ccccc2)cc1`, the Potency was 35.5 µM (active).

For `O=C(/C=C/c1cn(CC(O)CN2CCCCCC2)c2ccccc12)c1cccs1` (centres undefined), the Potency result was “inactive”.

With `O=C1c2cccc3c(O)ccc(c23)C(=O)N1Cc1ccco1`, the Potency result is “inactive”.

With `Oc1ccc(-c2onc3ccc(Cl)cc23)cc1`, the Potency result was “inactive”.

On to `COCc1cc(C)nc2sc(C(=O)Nc3ccc(OC(F)(F)F)cc3)c(N)c12`, for which the Potency result was “inactive”.

As for `O=C(OCCN1C(=O)c2cccc3c(N4CCOCC4)ccc(c23)C1=O)c1ccc(Cl)cc1Cl`, the Potency result is “inactive”.

Turning to `Cc1cc(/C=C2/C(=N)N3C(c4ccccc4)=CSC3=NC2=O)c(C)n1-c1ccccc1`, the Potency result is “inactive”.

Take `COc1ccc(COc2cc(-c3cccc(OC)c3)nc3ccc(N)cc23)cc1`: the Potency result was “inactive”.

As for `Cc1ccc(NC(=S)NCc2ccccc2)cc1C`, the Potency entry was “inactive”.

Take `O=C(NCc1ccc2c(c1)OCO2)c1ccc(Cl)s1`: the Potency result was “inactive”.

As for `CN(C)CCN(Cc1cc2cc3c(cc2nc1O)OCO3)C(S)=NCC1CCCO1` (centres undefined), the Potency entry is “inactive”.

As for `O=C1C=CC2(O[C@H](c3ccccc3)[C@@H](c3ccccc3)O2)[C@H](Sc2ccccc2O)C1`, the Potency is 2 µM (active).

On to `CCCCc1c(-c2cccc(F)c2)ncn1CCc1ccccc1OC`, for which the Potency is 39.8 µM (active).

For the compound `COC(=O)Cc1c(C)c2cc3c(c(C)c2oc1=O)OCN(CCc1ccc(OC)cc1)C3`, the Potency entry was “inactive”.

Consider `CCN(CC)c1ccc2cc(-c3nnc(-c4ccncc4)o3)c(=O)oc2c1`, for which the Potency result is “inactive”.

Regarding `CNC(=O)c1ccc(NC(=O)C2CCN(S(=O)(=O)c3cccc(C(F)(F)F)c3)CC2)cc1`, the Potency entry was “inactive”.

Turning to `O=C(O)c1ccc(Nc2nc(-c3cc4ccccc4oc3=O)cs2)cc1O`, the Potency result was “inactive”.

Consider `COCCNc1cc(C)nc2cc(-c3ccc(C)cc3)nn12`, for which the Potency entry was “inactive”.

Regarding `CCOC(=O)C1=C(C)OC(N)=C(C#N)C1c1cccs1` (centres undefined), the Potency entry was “inactive”.

Consider `Cc1c(N=C2C=C(Br)C(=O)C(Br)=C2)c(=O)n(-c2ccccc2)n1C`, for which the Potency entry is “inactive”.

As for `CCOc1cc(/C=C2\CN(C)C/C(=C\c3ccc(O)c(OCC)c3)C2=O)ccc1O`, the Potency is 15.8 µM (active).

`CCOC(=O)c1c(C)nc2sc(C(=O)Nc3ccccc3)c(N)c2c1-c1ccc(OC)cc1`: the Potency entry was “inactive”.

As to `CNC[C@@H](CC1CCCCC1)NC[C@H](CC(C)C)NCCc1cccc(C(F)(F)F)c1`, the Potency was 15.8 µM (active).
